The text below walks through data of the supplement of paper PMC6555819.

This test deals with VDR:RXRa (NR concentration 270 nM, RXRa partner concentration 90 nM). The test can be described thus: PBM binding z-score (relative to random genomic background probes); higher = stronger binding; sequences stand for … in GC…GCGATTGACAGCGTAGAATGAAGG
How it is done:
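Protein-binding microarray (Agilent 4x180K custom design, double-stranded 60-nt probes: 5' GC cap, 34-nt variable region, 24-nt constant primer region; full probe sequence given). Purified or IVT nuclear receptor:RXRα heterodimers (3:1 NR:RXRα, mostly 270:90 nM) or homodimers were incubated for 1 h in PBS with 2% milk and no ligand, then detected with Alexa488 antibodies. Fluorescence from o1-orientation probes (~5 replicates averaged) was converted to z-scores against 500 random hg19 background probes. Variable regions are seed direct-repeat (DR0–DR5) sites, all their single-nucleotide variants and half-site ablations.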
Sequence CTATGTAGGTTAAGGGGGTCATTCAATTTGAAAG displayed a PBM binding z-score of 7.18. CGTCAAAGTTCACCTAAGGTAACGTAAAGCACGC gave a PBM binding z-score of 4.82. With CCTGCTAGGTCAAGGGTCAGCTAAAGCAGCTCGC the figure was 4.17. For AGTCAGAGTTCATCTAGGTAACGTAAGATATGCT, the PBM binding z-score was determined as 5.48.

CTATGTAGGTAAAGGGGGTCATTCAGTTTGAAAG showed a PBM binding z-score of 6.95. With ACATGTAGGTTAGGGTCATTCAGAAAGTAGGGAA the figure was 4.52; with TCATATAGGTAATAAAGGTGAAAGTCGGCATCTA, 1.42; with CGAACTAGCTCAAGGACAGTGAATCTCCGCACGC, -0.322. With ATCTGTAGGTTAGGGTCATTCAGAAAGTAGGGAA the figure was 4.35; with CGAACTAGGTCAAAGGACAGTGAAAGGCGACGTA, 1.32; with CGTCCAAGGTCAATGCGAGGTCAGTGAAAGCATT, 6.22.

In turn, CCTGCTCGGTCAATGGTCAGCTAAAGCAGCTCGC came in with a PBM binding z-score of -0.375. The value for CCTACTGGGCCATTCAGAGGACATTGATCATATG was -0.347; that for CCGAGTAGGTTACGAGGGGGCATTCGGTGCGAAT was 5.48; that for ACTAATTGGTCAGCTGAGGTCACACACAATTCGG was 4.77. As for GCTGCTAGGTCATGTTGGTCAGCTAACGGGTACG, the PBM binding z-score was found to be 2.15.

Take GATTCAGGGTCAGCTAGAGGCCAGAGTATGGAAA: the PBM binding z-score was found to be 4.09.

CGAACTAGGTTAAAGGACAGTGAAAGGCGACGTA: the PBM binding z-score was -0.216. Consider TTACCAAGGTGAAAGGTCATTGATGCACGCCTTG, for which the PBM binding z-score was determined as 5.41. ACTAGTTGGTCACCTGAGGTCACACACAATTCGG: the PBM binding z-score is 5.23. GATACAGGGTGAAGGCCAGAGTACGCGTATTGAT yielded a PBM binding z-score of -0.32. For AGAATGAGGTTAACAAAGATCAGGGAAACGCTTG, the PBM binding z-score amounted to 1.71. With CCTGCTAGTTCAATGGTCAGCTAAAGCAGCTCGC the figure was 0.426; with CCGACTGGGGCAAAGGTTACGATACTCAGTACGA, 1.61; with CCGAGTAGGTTACGACGGGGCATTCAGTGCGAAT, 1.49. In turn, CCGACTGGGCCATTCAGAGGTCATTGATCATATG registered a PBM binding z-score of 3.7. The value for CGTCAAAGTTAAAGGTAACGTAACAGAAAGCAGC was 0.291; that for CGAACTAGGTCAAAGGACACTGAAAGGCGACGTA was 1.74; that for CGAACTAGGTGATTGACAGGACAGTGAATAGTAA was -0.0545. On to CCGAGTAGGTTAAGAGGGGGCATTCAGTGCGAAT, for which the PBM binding z-score came out at 5.44.

With CCGAGTAGGTTACGAGGGGGCATTCAATGCGAAT, the PBM binding z-score worked out at 4.88. With CGTCCAAGGTCAACGCTAGGTCAGTGAAAGCATT the figure was 5.09; with CGTCTAAGGTCAAAGGTCAGTGAAGAGATGACGG, 6.78; with CGAACTAGGTCTCCAGGACAGTGAAGAGGTTGGA, -0.586. ATATGTAGGGTAGGGTCATTCAGAAAGTAGGGAA: the PBM binding z-score stood at 4.48. The value for ATATGTAGGCTAGGGTCATTCAGAAAGTAGGGAA was 3.8; that for AATACAGGGTCATTAGGCCAGAGTAGGTACGAAT was 4.61; that for CAAACTAGGTCAAGAGGTCAAAGGCCGCTTCCCG was 5.83. The sequence CTATGTAGATTAAGGGGGTCATTCAGTTTGAAAG had a PBM binding z-score of 6.53. In the case of TGGCCTAGGTCATGCGGGCCAGTATAGTGTCGGC, the PBM binding z-score came to 2.64.
